Data on 36 molecules can be found in PubChem BioAssay (NCATS).

Several values for one entry are separate records, joined by “and”; a condition that tells them apart may be missing. Equal values may be shown once. Results filed as inconclusive are left out. More than one record can exist for a structure, and the calls need not agree. Activity calls are given as the source filed them. Unless noted, calls follow the shape of the dose curve; as a rule, active = well fitted curve in the direction sought with a large enough effect; inconclusive = small, poorly fitted or top-dose-only effect, or another doubt; inactive = no such curve, though single readings can be large; an effect the other way counts as inactive or inconclusive.

Assay [1] addresses Cytochrome P450 2C9 (Homo sapiens) (UniProt P11712). The assay can be described thus: qHTS Assay for Inhibitors and Substrates of Cytochrome P450 2C9 (AID 883). Also: nearly all actives have a fitted effect of over 60% in size. Also: potency is read from the fitted curve at half-maximal effect. In short, it runs like this:
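CYP2C9 deoxyluciferin hydroxylation, 37C, 60 min with NADPH regeneration; 10nM enzyme, 100uM Luciferin-H (KM). Glo detection reagent stopped reaction; luminescence normalized to sulphaphenazole (57uM) full inhibition.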
A general note: In qHTS, concentration-response curves come from the screen itself.

The target of assay [2] is Cytochrome P450 3A4 (Homo sapiens) (UniProt P08684). The assay can be described thus: qHTS Assay for Activators of Cytochrome P450 3A4 (AID 885). Also: nearly all actives have a fitted effect of over 65% in size. Also: potency is read from the fitted curve at half-maximal effect. Put shortly:
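Using 20nM recombinant human CYP3A4 in potassium phosphate (200mM), substrate Luciferin-PPXE at 25uM, luminescent luciferin detection followed a 60-min RT NADPH reaction; data scaled to 57 uM ketoconazole.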

For assay [3], the target named is Cytochrome P450 2D6 (Homo sapiens) (UniProt P10635). The assay can be described thus: qHTS Assay for Inhibitors and Substrates of Cytochrome P450 2D6 (AID 891). Also: nearly all actives have a fitted effect of over 60% in size. Also: potency is read from the fitted curve at half-maximal effect. In short, it runs like this:
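Luminescent read-out of luciferin formed by 5 nM human CYP2D6 demethylating 30 uM Luciferin-ME EGE (Km level) over 60 min at room temperature after NADPH regeneration addition. Data normalized to full inhibition by 1.43 uM quinidine.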

Assay [4] concerns the target Cytochrome P450 2C19 (Homo sapiens) (UniProt P33261). Briefly: qHTS Assay for Inhibitors and Substrates of Cytochrome P450 2C19 (AID 899). Also: nearly all actives have a fitted effect of over 60% in size. Also: potency is read from the fitted curve at half-maximal effect. In short, it runs like this: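 In 50mM KPO4, the reaction held 5nM enzyme and KM-level (10uM) Luciferin-H EGE; it ran 60 min at 37C after NADPH regeneration and a 10 min compound preincubation. Luminescence values were scaled to 57uM ketoconazole as complete inhibition.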

The nature of assay [5]: qHTS Assay for Identification of Small Molecule Agonists for Hypoxia Response Element Signaling Pathway (AID 914; active = well fitted activation curve with a large enough effect in the signal ratio, with a control signal flat, not every such curve was filed as active; the % refers to the signal ratio; also: % of control where 0% means no effect). Conditions: ME-180 (cervical carcinoma) HRE-bla reporter, beta-lactamase ratio, CoCl2, 17 h; stronger effect = higher value. In short, it runs like this: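 Positive modulation of EC50 CoCl2-induced hypoxia response element signaling is measured in ME-180 cells with a beta-lactamase reporter. Compounds are titrated, incubation runs 17 hours, and %Activity derives from the blue/green ratio.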

Sequence of Cytochrome P450 2C9 (Homo sapiens) (P11712 whole entry, looked up): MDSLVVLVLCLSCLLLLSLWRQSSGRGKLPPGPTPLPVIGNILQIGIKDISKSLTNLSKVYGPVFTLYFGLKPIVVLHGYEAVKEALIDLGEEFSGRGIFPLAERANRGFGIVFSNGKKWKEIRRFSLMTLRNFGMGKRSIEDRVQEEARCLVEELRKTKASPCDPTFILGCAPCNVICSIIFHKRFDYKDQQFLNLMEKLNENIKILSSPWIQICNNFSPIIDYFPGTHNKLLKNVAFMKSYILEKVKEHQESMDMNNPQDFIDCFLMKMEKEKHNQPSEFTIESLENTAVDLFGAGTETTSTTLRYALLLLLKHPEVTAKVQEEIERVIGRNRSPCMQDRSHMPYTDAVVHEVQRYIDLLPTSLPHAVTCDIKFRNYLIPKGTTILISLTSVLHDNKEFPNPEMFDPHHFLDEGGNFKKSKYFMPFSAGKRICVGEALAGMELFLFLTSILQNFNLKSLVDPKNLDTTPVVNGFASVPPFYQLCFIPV
Sequence of Cytochrome P450 2D6 (Homo sapiens) (P10635 whole entry, looked up): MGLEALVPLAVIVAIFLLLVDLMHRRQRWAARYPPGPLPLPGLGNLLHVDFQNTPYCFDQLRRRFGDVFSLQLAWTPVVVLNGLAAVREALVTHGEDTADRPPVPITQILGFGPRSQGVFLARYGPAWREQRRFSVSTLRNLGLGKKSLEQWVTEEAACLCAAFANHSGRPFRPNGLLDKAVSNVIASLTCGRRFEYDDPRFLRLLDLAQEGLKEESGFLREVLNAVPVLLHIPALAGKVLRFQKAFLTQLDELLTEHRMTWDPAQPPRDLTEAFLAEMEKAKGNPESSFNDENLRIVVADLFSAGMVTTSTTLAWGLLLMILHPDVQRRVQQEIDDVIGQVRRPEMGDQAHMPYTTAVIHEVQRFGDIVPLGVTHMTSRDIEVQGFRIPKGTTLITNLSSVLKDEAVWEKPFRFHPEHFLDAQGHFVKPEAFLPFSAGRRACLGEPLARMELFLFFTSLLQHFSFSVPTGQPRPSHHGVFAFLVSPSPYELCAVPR
Sequence of Cytochrome P450 3A4 (Homo sapiens) (P08684 whole entry, looked up): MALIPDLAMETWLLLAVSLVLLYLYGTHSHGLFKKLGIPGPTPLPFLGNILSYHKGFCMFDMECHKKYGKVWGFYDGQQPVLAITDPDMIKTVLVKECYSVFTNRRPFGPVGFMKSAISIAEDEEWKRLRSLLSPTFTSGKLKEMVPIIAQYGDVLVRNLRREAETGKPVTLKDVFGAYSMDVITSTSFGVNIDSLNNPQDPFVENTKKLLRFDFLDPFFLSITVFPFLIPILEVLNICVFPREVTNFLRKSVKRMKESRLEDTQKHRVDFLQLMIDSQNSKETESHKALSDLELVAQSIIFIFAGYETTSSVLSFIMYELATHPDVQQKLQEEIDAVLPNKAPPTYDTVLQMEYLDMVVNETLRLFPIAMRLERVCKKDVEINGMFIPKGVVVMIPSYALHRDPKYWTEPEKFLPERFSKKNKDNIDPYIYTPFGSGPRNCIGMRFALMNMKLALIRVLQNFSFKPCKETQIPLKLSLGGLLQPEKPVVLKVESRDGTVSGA
Sequence of Cytochrome P450 2C19 (Homo sapiens) (P33261 whole entry, looked up): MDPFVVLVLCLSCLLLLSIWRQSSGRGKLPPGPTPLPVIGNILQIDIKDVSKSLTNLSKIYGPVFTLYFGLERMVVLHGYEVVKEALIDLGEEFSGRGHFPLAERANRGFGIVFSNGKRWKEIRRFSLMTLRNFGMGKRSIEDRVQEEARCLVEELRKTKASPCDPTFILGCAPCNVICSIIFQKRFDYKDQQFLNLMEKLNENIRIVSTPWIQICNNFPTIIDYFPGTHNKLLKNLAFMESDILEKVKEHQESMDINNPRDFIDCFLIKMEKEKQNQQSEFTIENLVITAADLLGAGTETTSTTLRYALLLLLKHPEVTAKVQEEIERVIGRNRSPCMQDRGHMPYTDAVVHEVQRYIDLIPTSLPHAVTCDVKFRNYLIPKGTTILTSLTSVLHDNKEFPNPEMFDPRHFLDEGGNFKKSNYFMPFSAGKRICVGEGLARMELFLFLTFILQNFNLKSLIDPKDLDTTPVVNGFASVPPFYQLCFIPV

For `COc1ccccc1/C=C/C1=CC2(C)CC1(C)C(c1ccccc1OC)CC2=O` (stereo not given), the Potency in assay [1] is 3980 nM (active); in assay [4], 3160 nM (active). In assay [2], the activity change, positive = activation is -56.9% [at 11.4 µM] (inactive). In assay [3], the Potency result was “inactive”.
The like results for `CC(=O)OCC1OC(C#CCC2CCCCC2)C=CC1OC(C)=O` (stereo not given) were, in that order, “inactive”, “inactive”, -56.3% [at 11.4 µM] (inactive) and “inactive”.
The like results for `C=CCOC(=O)C(C(C)=O)C(NC(=O)OC)c1cccs1` (stereo not given) were, in that order, “inactive”, 398 nM (active), -101% [at 11.4 µM] (inactive) and “inactive”.
`COC(=O)NC(c1cccs1)C(C(C)=O)C(=O)OC` (stereo not given): the Potency result in assay [1] and in assay [3] was “inactive” each time. For the same molecule, the activity change, positive = activation in assay [2] was -34.2% [at 11.4 µM] (inactive).
`O=Cc1ccc(OC2C=CC(C#Cc3ccccc3)OC2CO)cc1` (stereo not given): in assay [1], the Potency is 2510 nM (active). For the same molecule, the activity change, positive = activation in assay [2] was -42% [at 11.4 µM] (inactive). Moreover, the Potency entry in assay [3] is “inactive”.
With `C=C(C)C(O)/C=C/C=C/c1ccccc1` (stereo not given), the Potency result in assay [1], in assay [3] and in assay [4] was “inactive” each time. In assay [2], the activity change, positive = activation is -32.8% [at 11.4 µM] (inactive).
Consider `COC(=O)C/C=C/C(C)C(OCc1cccc(Br)c1)C(C)C(OC)C1CCCCC1` (stereo not given), for which the Potency in assay [1] was 2510 nM (active). For the same molecule, the activity change, positive = activation in assay [2] is -58% [at 11.4 µM] (inactive). Also, the Potency entry in assay [3] is “inactive”.
`CC(=O)Nc1ccc(C2C(C)CCC3C(=O)N4C(CCC(C)[C@@H]4c4ccc(NC(C)=O)cc4)C(=O)N32)cc1` (stereo not given in full): the Potency entry in assay [1], in assay [3] and in assay [4] was “inactive” in each case. In addition, the activity change, positive = activation in assay [2] was -34.4% [at 11.4 µM] (inactive).
As for `C=CCC1(C)OC=Cc2nc3cc(Cl)c(Cl)cc3nc21` (stereo not given), the Potency result in assay [1] and in assay [3] was “inactive” throughout. In addition, in assay [2], the activity change, positive = activation was -59.2% [at 11.4 µM] (inactive). In addition, the Potency in assay [4] is 3980 nM (active).
`C=CCOC(=O)C(C(=O)CC)C(NC(=O)OC)c1ccc(F)cc1` (stereo not given): the Potency entry in assay [1] and in assay [3] was “inactive” each time. In addition, the activity change, positive = activation in assay [2] was -52.3% [at 11.4 µM] (inactive).
As for `COc1ccc(OC2C=CC(c3ccccc3)OC2CO)c(C(C)=O)c1` (stereo not given), the Potency result in assay [1], in assay [3] and in assay [4] was “inactive” throughout. Besides, the activity change, positive = activation in assay [2] was -57.7% [at 11.4 µM] (inactive).
Take `C=C(C)C(O)/C=C/CCCCCCC` (stereo not given): the Potency entry in assay [1] and in assay [3] was “inactive” in each case. Besides, in assay [2], the activity change, positive = activation is -33.5% [at 11.4 µM] (inactive).
Take `COC(=O)C1=C(C)N(Cc2ccccc2)C2=C(C(C)=O)C[C@@](O)(C(=O)OC)C(=O)N2C1c1ccccc1` (stereo not given in full): the Potency entry in assay [1], in assay [3] and in assay [4] was “inactive” in each case. In addition, the activity change, positive = activation in assay [2] is -45.3% [at 11.4 µM] (inactive) and -48.2% [at 11.4 µM] (inactive).
Take `COC(=O)C1=C(C)N(Cc2ccccc2)[C@]23O[C@](C(=O)OC)(C(=O)N2C1c1ccccc1)C1C(=O)N(c2ccccc2)C(=O)C13` (stereo not given in full): the Potency result in assay [1], in assay [3] and in assay [4] was “inactive” in each case. Further, in assay [2], the activity change, positive = activation was -42.8% [at 11.4 µM] (inactive) and -32.3% [at 11.4 µM] (inactive).
For the molecule `COC(c1ccccc1Br)C(C)/C=C/CCO` (stereo not given), the Potency entry in assay [1] and in assay [3] was “inactive” each time. Further, in assay [2], the activity change, positive = activation is -47.9% [at 11.4 µM] (inactive). Also, the Potency in assay [4] is 1580 nM (active).
Take `CC1CCC2C(=O)N3C(CCC(C)[C@@H]3c3ccc(Br)cc3)C(=O)N2C1c1ccc(Br)cc1` (stereo not given in full): in assay [1], the Potency is 3160 nM (active). Further, in assay [2], the activity change, positive = activation is -48.7% [at 11.4 µM] (inactive). For the same molecule, in assay [3], the Potency entry was “inactive”.
For `COC(c1ccccc1)C(C)C(OC)C(C)C(OC)C(C)C(C)=O` (stereo not given), the Potency entry in assay [1], in assay [3] and in assay [4] was “inactive” in each case. In addition, the activity change, positive = activation in assay [2] is -36.1% [at 11.4 µM] (inactive).
Turning to `C[C@@]12CCC3c4ccc(OC5C=CC(c6ccccc6)OC5CO)cc4CCC3C1CCC2=O` (stereo not given in full), the Potency entry in assay [1], in assay [3] and in assay [4] was “inactive” each time. In addition, in assay [2], the Potency is 3160 nM (active).
Turning to `CCCCC#CC1C=CC(Oc2cc(OC)c(OC)c(OC)c2)C(CO)O1` (stereo not given), the Potency result in assay [1], in assay [3] and in assay [4] was “inactive” in each case. The activity change, positive = activation in assay [2] is -45% [at 11.4 µM] (inactive).
Turning to `COC1(C#CC2C=CC(OC(C)=O)C(COC(C)=O)O2)CCCCC1` (stereo not given), the Potency result in assay [1], in assay [3] and in assay [4] was “inactive” in each case. Also, the activity change, positive = activation in assay [2] was -43% [at 11.4 µM] (inactive).
As for `C=C(C)C(O)/C=C/c1ccccc1OC` (stereo not given), the Potency entry in assay [1], in assay [3] and in assay [4] was “inactive” in each case. In assay [2], the activity change, positive = activation was -35.5% [at 11.4 µM] (inactive).
Consider `CC(=O)OCC1OC(C#Cc2ccc(Br)cc2)C=CC1OC(C)=O` (stereo not given), for which the Potency entry in assay [1], in assay [3] and in assay [4] was “inactive” in each case. In assay [2], the activity change, positive = activation is -46% [at 11.4 µM] (inactive).
As for `C(#CC1C=CC2OC(c3ccccc3)OCC2O1)c1ccccc1` (stereo not given), the Potency result in assay [1], in assay [3] and in assay [4] was “inactive” each time. Also, the activity change, positive = activation in assay [2] is -40.5% [at 11.4 µM] (inactive).
For `CCCCCCC1=Cc2cc(OC)c(OC)cc2C(CC(=O)/C=C/OC)O1` (stereo not given), the Potency result in assay [1], in assay [3] and in assay [4] was “inactive” in each case. Further, in assay [2], the activity change, positive = activation was -40.4% [at 11.4 µM] (inactive).
As for `C=CCOC(=O)C(C(C)=O)C(NC(=O)OC)c1ccc2ccccc2c1` (stereo not given), the Potency result in assay [1] and in assay [3] was “inactive” each time. Further, the activity change, positive = activation in assay [2] is -46.5% [at 11.4 µM] (inactive). Also, in assay [4], the Potency was 126 nM (active).
As for `COC(=O)NC(/C=C/c1ccccc1)[C@]1(C(C)=O)CCCC1=O` (stereo not given in full), the Potency entry in assay [1] and in assay [3] was “inactive” in each case. For the same molecule, in assay [2], the activity change, positive = activation was -41.6% [at 11.4 µM] (inactive).
On to `COC(=O)NC(c1ccco1)[C@]1(C(C)=O)CCCC1=O` (stereo not given in full), for which the Potency entry in assay [1], in assay [3] and in assay [4] was “inactive” throughout. Further, the activity change, positive = activation in assay [2] is -35.9% [at 11.4 µM] (inactive).
Consider `CC(=O)OCC1OC(C#CCCCc2ccccc2)C=CC1OC(C)=O` (stereo not given), for which, in assay [1], the Potency entry is “inactive”. Moreover, the activity change, positive = activation in assay [2] is -71.4% [at 11.4 µM] (inactive) and -59.5% [at 11.4 µM] (inactive). Besides, the Potency in assay [3] is 3.98 µM (active) and 3.16 µM (active).
Turning to `COC(C1CCCCC1)C(C)C(OCc1cccc(Br)c1)C(C)CO` (stereo not given), the Potency entry in assay [1] and in assay [3] was “inactive” throughout. Moreover, the activity change, positive = activation in assay [2] is -47.3% [at 11.4 µM] (inactive). In assay [4], the Potency is 1580 nM (active).
Regarding `COCOc1cc(OC)ccc1C(=O)/C=C\c1ccc2c(c1)OCO2`, the Potency in assay [1] was 2510 nM (active); in assay [3] it was 3.98 µM (active). The activity change, positive = activation in assay [2] was -101% [at 11.4 µM] (inactive).
For `CCN1C(C)=C(C(=O)OC)C(c2ccccc2)N2C(=O)[C@](O)(C(=O)OC)CC(C#N)=C12` (stereo not given in full), the Potency entry in assay [1], in assay [3] and in assay [4] was “inactive” throughout. Besides, the activity change, positive = activation in assay [2] was -38.3% [at 11.4 µM] (inactive).
For `CCCCCCC1=Cc2cc(OC)c(OC)cc2C(C2(C(=O)OCC)CCCC2=O)O1` (stereo not given), the Potency entry in assay [1], in assay [3] and in assay [4] was “inactive” each time. For the same molecule, the activity change, positive = activation in assay [2] is -36.1% [at 11.4 µM] (inactive).
Take `O=C1/C(=C/c2ccccc2)Oc2ccccc21`: the Potency result in assay [1], in assay [3] and in assay [4] was “inactive” each time.
As to `COC(=O)[C@@H]1CC[C@H](C)[C@@H](c2ccc(C)cc2)N1C(=O)c1ccc(/C=N\OC[C@@H](O)COCc2ccco2)cc1`, the Potency in assay [1] is 3980 nM (active). The activity change, positive = activation in assay [2] was -58.1% [at 11.4 µM] (inactive). Moreover, in assay [5], the activation was 9.82% (inactive).
For the molecule `CC1CCC2C(=O)OC(CN=[N+]=[N-])CN2C1c1ccc(Br)cc1` (stereo not given), in assay [1], the Potency entry is “inactive and 1 µM (active)”. In addition, in assay [3], the Potency result was “inactive”.
Turning to `CC(C)CN1CCc2nc(-c3ccccc3)c3c(c2C1)COC(C)C3` (stereo not given), the Potency result in assay [1] and in assay [4] was “inactive” throughout. Also, the activity change, positive = activation in assay [2] was -40.3% [at 11.4 µM] (inactive).
